Our source for the inhibition values is ChEMBL document CHEMBL1961873, “Compounds: GSK PKIS; Assays: Nanosyn kinase panel” (2012).

What is called inhibition is the drop in the measured response relative to a control, in per cent.

Experiment [1] has as its target Protein kinase C gamma type (Homo sapiens) (UniProt P05129). Conditions: at 1 µM.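 Also: each value is an averaged percent inhibition of the enzyme.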
In experiment [2] the target is T1, Protein kinase C iota type (Homo sapiens) (UniProt P41743).
T1 sequence (whole entry): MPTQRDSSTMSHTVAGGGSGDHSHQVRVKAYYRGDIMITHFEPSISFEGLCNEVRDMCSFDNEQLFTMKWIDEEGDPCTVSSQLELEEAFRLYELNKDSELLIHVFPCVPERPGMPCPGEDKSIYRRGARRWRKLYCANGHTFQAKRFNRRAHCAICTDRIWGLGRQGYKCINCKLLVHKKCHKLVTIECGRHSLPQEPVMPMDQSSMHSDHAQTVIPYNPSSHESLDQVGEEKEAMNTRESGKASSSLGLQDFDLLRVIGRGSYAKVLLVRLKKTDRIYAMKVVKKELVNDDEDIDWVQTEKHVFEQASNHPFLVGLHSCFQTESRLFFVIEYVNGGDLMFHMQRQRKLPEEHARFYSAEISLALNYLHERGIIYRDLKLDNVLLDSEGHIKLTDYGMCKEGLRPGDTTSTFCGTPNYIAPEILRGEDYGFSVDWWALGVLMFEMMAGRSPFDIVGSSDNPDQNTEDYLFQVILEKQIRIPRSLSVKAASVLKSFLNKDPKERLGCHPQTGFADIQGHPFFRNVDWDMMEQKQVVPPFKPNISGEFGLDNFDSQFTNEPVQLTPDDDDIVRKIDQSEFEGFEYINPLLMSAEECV
The conditions noted are these: at 0.1 µM.

Experiment [3] concerns the target T1, Protein kinase C iota type (Homo sapiens). The conditions noted are these: at 1 µM.
Experiment [4] addresses Protein kinase C theta type (Homo sapiens) (UniProt Q04759). The conditions noted are these: at 0.1 µM.
The target is the same in experiment [5]. The conditions noted are these: at 1 µM.
In experiment [6] the target is Protein kinase C beta type (Homo sapiens) (UniProt P05771). Conditions: at 0.1 µM.
Protein kinase C beta type (Homo sapiens), sequence (P05771 2-671 limits assumed): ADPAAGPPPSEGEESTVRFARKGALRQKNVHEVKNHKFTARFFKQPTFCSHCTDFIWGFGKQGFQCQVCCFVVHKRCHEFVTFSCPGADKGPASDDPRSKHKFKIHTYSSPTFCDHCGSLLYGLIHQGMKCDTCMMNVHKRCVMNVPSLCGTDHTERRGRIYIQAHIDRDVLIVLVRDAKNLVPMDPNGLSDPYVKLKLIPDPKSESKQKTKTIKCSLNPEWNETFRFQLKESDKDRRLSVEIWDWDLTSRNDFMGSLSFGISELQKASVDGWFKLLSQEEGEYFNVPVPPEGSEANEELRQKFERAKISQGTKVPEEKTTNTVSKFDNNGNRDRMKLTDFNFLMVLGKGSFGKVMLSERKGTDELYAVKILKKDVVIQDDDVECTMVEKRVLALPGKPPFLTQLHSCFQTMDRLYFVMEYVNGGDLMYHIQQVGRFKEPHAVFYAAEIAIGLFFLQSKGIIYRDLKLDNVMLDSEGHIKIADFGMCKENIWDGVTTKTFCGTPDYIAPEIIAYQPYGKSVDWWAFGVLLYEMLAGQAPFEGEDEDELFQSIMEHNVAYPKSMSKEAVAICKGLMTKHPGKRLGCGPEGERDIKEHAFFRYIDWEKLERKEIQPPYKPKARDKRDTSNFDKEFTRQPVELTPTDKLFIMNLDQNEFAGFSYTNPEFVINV
Experiment [7] shares this target. The conditions noted are these: at 1 µM.
Experiment [8] concerns the target T2, Serine/threonine-protein kinase D1 (Homo sapiens) (UniProt Q15139).
T2 sequence (whole entry): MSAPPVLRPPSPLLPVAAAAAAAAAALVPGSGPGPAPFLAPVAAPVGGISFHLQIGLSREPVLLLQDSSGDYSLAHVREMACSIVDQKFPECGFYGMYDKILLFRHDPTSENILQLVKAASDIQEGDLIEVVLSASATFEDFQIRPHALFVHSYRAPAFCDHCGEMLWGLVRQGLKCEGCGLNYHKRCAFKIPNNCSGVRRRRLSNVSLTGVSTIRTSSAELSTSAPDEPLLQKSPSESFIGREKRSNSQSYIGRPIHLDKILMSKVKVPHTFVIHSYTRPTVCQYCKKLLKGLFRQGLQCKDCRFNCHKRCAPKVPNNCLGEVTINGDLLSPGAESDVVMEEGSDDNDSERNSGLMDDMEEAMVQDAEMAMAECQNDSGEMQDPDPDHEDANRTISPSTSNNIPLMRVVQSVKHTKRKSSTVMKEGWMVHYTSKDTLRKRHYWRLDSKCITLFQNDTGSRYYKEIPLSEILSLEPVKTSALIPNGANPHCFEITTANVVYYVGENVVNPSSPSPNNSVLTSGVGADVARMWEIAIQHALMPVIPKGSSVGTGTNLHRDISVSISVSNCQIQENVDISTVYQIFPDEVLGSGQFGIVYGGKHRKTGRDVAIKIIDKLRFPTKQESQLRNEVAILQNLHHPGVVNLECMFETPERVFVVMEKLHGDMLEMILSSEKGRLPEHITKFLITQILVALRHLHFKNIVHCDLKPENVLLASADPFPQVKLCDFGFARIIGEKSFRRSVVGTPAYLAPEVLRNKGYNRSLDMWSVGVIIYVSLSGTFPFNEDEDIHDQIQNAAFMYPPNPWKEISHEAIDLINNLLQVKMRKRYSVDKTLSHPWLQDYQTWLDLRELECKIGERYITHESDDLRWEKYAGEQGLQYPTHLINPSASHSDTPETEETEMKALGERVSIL
The conditions noted are these: at 0.1 µM.

Experiment [9] deals with T2, Serine/threonine-protein kinase D1 (Homo sapiens). Conditions: at 1 µM.
Experiment [10] has as its target T3, Serine/threonine-protein kinase D2 (Homo sapiens) (UniProt Q9BZL6).
T3 sequence (whole entry): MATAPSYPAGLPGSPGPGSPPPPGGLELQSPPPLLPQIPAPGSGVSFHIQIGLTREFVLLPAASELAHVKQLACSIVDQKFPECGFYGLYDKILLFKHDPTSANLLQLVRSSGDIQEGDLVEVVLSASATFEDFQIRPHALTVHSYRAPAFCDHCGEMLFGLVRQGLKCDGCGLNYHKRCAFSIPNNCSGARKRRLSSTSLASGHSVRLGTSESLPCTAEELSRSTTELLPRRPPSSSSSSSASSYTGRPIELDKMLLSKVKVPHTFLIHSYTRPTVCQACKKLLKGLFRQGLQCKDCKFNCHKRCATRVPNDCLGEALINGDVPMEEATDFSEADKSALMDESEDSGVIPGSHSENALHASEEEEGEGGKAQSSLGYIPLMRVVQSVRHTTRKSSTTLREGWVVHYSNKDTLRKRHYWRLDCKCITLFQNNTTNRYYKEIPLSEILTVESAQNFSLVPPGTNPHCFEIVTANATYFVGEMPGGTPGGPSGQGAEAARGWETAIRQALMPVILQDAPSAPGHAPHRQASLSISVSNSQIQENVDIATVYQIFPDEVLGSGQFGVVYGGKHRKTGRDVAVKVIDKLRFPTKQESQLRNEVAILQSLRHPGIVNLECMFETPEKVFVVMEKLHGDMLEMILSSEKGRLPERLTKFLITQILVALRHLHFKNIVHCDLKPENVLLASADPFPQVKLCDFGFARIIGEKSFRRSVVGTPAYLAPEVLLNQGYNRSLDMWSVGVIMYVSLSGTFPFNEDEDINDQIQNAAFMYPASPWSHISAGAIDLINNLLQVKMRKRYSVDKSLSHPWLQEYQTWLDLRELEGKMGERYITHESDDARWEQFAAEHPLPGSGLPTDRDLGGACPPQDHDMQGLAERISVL
Conditions: at 0.1 µM.

Experiment [11] concerns the target T3, Serine/threonine-protein kinase D2 (Homo sapiens). The conditions noted are these: at 1 µM.
Experiment [12] concerns the target T4, Serine/threonine-protein kinase D3 (Homo sapiens) (UniProt O94806).
T4 sequence (whole entry): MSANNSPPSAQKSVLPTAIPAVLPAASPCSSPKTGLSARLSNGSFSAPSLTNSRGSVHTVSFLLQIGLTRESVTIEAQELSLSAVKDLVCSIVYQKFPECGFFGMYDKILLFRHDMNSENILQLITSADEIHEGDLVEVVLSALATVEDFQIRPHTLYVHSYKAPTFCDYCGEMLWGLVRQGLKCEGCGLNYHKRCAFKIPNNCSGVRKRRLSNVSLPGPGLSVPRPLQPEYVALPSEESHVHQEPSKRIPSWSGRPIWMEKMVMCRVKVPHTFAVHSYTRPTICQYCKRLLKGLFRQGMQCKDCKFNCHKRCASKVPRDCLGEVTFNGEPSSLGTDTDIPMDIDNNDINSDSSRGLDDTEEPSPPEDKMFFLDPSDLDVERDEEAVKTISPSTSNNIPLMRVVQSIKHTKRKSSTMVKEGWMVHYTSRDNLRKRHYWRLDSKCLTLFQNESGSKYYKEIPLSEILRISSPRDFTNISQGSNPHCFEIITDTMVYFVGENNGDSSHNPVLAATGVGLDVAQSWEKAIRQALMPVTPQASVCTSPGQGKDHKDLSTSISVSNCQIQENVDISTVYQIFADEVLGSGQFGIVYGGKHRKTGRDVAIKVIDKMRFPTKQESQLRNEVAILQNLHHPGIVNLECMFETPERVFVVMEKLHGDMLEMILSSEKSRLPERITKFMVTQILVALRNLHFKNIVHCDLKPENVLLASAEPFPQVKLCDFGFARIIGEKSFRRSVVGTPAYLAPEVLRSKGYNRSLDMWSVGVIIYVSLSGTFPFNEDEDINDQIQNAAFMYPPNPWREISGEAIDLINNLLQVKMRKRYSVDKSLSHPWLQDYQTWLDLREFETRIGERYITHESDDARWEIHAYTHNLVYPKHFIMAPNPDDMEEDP
Conditions: at 0.1 µM.

The target of experiment [13] is T4, Serine/threonine-protein kinase D3 (Homo sapiens). The conditions noted are these: at 1 µM.
For experiment [14], the target named is T5, cGMP-dependent protein kinase 1 (Homo sapiens) (UniProt Q13976).
T5 sequence (whole entry): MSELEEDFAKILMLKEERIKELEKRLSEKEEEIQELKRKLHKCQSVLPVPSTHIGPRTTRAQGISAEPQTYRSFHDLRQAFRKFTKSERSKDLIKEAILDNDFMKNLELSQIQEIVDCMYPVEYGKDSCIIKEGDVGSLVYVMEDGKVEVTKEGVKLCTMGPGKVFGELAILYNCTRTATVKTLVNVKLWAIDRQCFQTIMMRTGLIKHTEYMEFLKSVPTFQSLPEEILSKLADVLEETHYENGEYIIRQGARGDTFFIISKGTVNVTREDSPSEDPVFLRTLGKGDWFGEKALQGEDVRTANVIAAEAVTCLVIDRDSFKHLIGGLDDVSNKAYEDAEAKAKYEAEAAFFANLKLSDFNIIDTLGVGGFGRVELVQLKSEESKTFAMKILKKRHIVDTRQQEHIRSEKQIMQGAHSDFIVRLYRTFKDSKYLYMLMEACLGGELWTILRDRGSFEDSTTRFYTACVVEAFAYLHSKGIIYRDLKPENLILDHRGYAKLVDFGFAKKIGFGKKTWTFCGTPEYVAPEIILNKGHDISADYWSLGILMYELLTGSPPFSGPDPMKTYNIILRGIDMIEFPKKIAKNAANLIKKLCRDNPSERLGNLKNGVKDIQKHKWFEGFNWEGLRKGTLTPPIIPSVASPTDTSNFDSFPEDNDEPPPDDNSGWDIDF
Conditions: at 0.1 µM.

For experiment [15], the target named is T5, cGMP-dependent protein kinase 1 (Homo sapiens). Conditions: at 1 µM.
For experiment [16], the target named is T6, cGMP-dependent protein kinase 2 (Homo sapiens) (UniProt Q13237).
T6 sequence (whole entry): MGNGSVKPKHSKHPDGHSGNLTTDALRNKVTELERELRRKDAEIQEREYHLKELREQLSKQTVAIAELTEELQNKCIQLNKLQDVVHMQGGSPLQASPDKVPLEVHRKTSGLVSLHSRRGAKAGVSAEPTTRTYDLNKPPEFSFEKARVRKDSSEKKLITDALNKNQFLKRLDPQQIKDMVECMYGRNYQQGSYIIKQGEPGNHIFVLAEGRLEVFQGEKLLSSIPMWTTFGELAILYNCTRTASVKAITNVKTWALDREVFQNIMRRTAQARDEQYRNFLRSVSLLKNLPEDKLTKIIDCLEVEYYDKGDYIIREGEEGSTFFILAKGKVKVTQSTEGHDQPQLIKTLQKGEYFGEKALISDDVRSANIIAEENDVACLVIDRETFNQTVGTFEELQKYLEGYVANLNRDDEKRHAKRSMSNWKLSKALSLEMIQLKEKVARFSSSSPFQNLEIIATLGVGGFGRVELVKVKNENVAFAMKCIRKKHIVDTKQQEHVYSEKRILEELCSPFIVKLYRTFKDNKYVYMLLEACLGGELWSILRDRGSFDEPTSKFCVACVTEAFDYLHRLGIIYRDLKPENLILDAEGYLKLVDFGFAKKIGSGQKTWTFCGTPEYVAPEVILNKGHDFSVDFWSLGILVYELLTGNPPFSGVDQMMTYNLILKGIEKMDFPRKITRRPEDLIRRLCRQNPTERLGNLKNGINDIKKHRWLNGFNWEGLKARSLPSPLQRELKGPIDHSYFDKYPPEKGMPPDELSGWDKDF
The conditions noted are these: at 0.1 µM.

For experiment [17], the target named is T6, cGMP-dependent protein kinase 2 (Homo sapiens). Conditions: at 1 µM.
For experiment [18], the target named is T7, cAMP-dependent protein kinase catalytic subunit PRKX (Homo sapiens) (UniProt P51817).
T7 sequence (whole entry): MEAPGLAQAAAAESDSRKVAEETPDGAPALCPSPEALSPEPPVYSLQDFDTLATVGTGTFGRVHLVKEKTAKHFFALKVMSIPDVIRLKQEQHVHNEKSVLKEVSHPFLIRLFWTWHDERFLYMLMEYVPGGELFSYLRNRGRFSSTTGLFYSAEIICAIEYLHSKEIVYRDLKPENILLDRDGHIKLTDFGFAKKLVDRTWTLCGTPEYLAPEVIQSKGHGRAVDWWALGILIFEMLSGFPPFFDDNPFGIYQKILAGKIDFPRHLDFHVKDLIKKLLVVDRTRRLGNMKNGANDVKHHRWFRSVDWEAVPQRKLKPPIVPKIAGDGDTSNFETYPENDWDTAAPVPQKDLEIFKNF
Conditions: at 0.1 µM.

Experiment [19] deals with T7, cAMP-dependent protein kinase catalytic subunit PRKX (Homo sapiens). Conditions: at 1 µM.
For experiment [20], the target named is Rho-associated protein kinase 1 (Homo sapiens) (UniProt Q13464). Conditions: at 0.1 µM.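 Also: values are mean percent inhibition of ROCK1.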
Rho-associated protein kinase 1 (Homo sapiens), sequence (Q13464 2-1354 limits assumed): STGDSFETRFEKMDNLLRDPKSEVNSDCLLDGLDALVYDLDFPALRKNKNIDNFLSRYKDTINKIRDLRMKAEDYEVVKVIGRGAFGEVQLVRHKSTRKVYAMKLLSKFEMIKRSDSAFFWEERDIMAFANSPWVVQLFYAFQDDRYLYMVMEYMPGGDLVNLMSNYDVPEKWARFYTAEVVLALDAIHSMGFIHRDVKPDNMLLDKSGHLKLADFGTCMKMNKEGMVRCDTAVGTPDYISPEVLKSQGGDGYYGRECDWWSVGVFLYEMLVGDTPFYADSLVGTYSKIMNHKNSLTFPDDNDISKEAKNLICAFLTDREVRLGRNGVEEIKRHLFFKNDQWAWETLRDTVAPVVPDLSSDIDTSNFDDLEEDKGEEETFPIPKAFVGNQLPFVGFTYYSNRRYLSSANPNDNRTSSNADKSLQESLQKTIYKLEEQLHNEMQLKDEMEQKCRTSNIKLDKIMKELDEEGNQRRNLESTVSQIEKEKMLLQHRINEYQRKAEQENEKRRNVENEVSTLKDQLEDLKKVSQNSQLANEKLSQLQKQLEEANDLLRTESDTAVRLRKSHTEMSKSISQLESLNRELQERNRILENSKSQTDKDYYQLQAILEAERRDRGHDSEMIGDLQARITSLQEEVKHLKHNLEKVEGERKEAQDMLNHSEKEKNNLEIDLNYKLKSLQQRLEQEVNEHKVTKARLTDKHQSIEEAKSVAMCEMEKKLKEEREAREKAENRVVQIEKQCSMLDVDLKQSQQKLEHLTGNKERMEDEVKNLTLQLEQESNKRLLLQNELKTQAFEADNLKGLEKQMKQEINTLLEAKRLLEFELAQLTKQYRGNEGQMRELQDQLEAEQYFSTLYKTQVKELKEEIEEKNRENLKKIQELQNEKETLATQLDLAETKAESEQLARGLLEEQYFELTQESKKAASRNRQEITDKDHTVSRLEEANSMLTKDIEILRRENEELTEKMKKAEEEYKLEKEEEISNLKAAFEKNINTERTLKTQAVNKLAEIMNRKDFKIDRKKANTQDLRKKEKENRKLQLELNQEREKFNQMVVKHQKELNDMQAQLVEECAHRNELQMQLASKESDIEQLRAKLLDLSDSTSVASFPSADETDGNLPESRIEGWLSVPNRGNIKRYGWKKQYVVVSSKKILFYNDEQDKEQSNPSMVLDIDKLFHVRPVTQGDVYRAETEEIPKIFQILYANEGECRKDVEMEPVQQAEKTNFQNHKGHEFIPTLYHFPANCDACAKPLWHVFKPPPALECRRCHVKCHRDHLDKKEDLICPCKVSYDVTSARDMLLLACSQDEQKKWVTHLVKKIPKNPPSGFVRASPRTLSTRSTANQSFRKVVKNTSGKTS

Protein kinase C theta type (Homo sapiens), sequence (Q04759 whole entry, looked up): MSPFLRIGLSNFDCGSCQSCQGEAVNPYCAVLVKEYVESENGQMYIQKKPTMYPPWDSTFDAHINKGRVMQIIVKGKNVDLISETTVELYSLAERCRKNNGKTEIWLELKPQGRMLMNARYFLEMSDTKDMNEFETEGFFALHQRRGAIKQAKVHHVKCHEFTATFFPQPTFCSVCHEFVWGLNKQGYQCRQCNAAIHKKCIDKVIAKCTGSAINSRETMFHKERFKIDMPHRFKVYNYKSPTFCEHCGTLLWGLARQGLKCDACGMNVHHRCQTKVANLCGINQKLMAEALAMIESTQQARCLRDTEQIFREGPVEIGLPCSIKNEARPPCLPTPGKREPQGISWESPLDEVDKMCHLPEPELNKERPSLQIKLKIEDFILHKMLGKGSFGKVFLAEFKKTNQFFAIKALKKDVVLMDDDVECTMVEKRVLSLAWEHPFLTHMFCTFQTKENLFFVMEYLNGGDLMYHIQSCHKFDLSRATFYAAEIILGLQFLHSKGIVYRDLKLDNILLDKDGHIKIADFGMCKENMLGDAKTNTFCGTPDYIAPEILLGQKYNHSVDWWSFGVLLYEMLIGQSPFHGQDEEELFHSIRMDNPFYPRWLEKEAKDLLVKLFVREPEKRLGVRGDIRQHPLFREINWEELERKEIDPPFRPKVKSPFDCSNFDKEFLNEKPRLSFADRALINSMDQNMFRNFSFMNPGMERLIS

On to `COc1ccc2cc(-c3c(-c4ccncc4)nc(-c4ccc([S+](C)[O-])cc4C)n3C)ccc2c1` (stereo not given), for which the inhibition is -0.38% in experiment [1]; 0.41% in experiment [2]; -0.63% in [3]; -1.05% in experiment [4]; -1.26% in experiment [5]; 0.04% in experiment [6]. Besides, the inhibition is 5.01% in experiment [7]; -0.67% in [8]; -0.16% in [9]; -0.62% in [10]; 0.1% in experiment [11]; -0.55% in [12]. For the same compound, the inhibition is -0.05% in experiment [13]; 0.69% in experiment [14]; 0.56% in [15]; 0.02% in [16]; 0.21% in [17]; 0.49% in [18]. The inhibition is 1.21% in experiment [19] and -0.64% in [20].
